{
  "source": "PubChem BioAssay AID624117",
  "about": "(National Center for Advancing Translational Sciences (NCATS), 2012)",
  "note": "Results filed as inconclusive are left out. Calls of active or inactive are those of the source. Calls follow the shape of the dose curve; as a rule, active = well fitted curve in the direction sought with a large enough effect; inconclusive = small, poorly fitted or top-dose-only effect, or another doubt; inactive = no such curve, though single readings can be large or run the other way.",
  "data": [
    {"test": "qHTS Assay for Rab9 Promoter Activators: Hit Validation Using Renilla Luciferase Read-Out; also: % of control where 0% means no effect", "conditions": "Huh7 NPC1 promoter Renilla luciferase reporter, 24 h; series mostly up to 76.9 µM; activation (negative = inhibition): at the top concentration", "text": "Niemann Pick Type C (NPC) is a rare neurodegenerative lipidosis that is characterized by lipid storage in the endosomal/lysosomal system. Treatment modalities for this devastating disease are currently non-existent due to the severe obstacles associated with accessing the central nervous system with proteins or genes. The majority of mutations causing NPC disease are missense mutations that are distributed throughout the length of the NPC1 protein, with the most prevalent being the I1061T allele. Although NPC1 mutant proteins may be functional, they are typically trapped in the ER due to misfolding. […] We have developed and optimized a cell based renilla luciferase reporter assay in 1536 well format for the identification of up-regulators of the mutant NPC1 promoter. This assay presents data on the validation of hits from the primary screen, which used a firefly luciferase read-out. NIH Chemical Genomics Center [NCGC] NIH Molecular Libraries Probe Production centers Network [MLPCN] MLPCN Grant: MH089375 Assay Submitter (PI): Yiannis A. Ioannou\nHuh7 cells stably expressing NPC promoter-luciferase will be seeded at 1,500 cells/well in 5 uL in 1,536-well white opaque plates with 23 nL/well of compound in DMSO solution. The assay plates will be incubated at 37 deg C for 24 hours, after which 3 uL/well BriteLite plus luciferase detection reagent mixture (Perkin Elmer) will be added. Luminescence signal will be measured in a ViewLux plate reader (Perkin Elmer) after a 10 minute incubation at the room temperature.", "values": [
      {"molecule": "CCC(=NCc1cccnc1)c1c(O)n(-c2ccccc2)c(=O)[nH]c1=O", "activation (negative = inhibition)": "-4.03% (inactive)"},
      {"molecule": "COc1cccc(CCNCc2ccc(SC)cc2)c1", "activation (negative = inhibition)": "5.03% (inactive)"},
      {"molecule": "O=C1c2ccccc2C(=O)N1Cc1nc2ccccc2c(=O)n1-c1cccnc1", "activation (negative = inhibition)": "2.07% (inactive)"},
      {"molecule": "CN1CCc2cc3c(c4c2C1Cc1ccccc1-4)OCO3", "note": "(stereo not given)", "activation (negative = inhibition)": "-31.1% (inactive)"},
      {"molecule": "Cc1cccn2c(NCC3CCCO3)c(C(C)C)nc12", "note": "(stereo not given)", "activation (negative = inhibition)": "3.86% (inactive)"}
    ]}
  ]
}
